# Results taken from PubChem BioAssay (NCATS).
# Where “and” joins values, the source holds several entries; their conditions need not be identical. Equal values may be shown once.
# Experiment: qHTS drug screen for cell cycle checkpoint inhibitors in PARPi-resistant BRCA-mutant ovarian cancer cell lines. (AID 1963452)
# Details: PEO1/OlaR viability, CellTiter-Glo luminescence, 96 h; measured here: PEO1 parental Z-AUC; stronger effect = lower value
# How it was run: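 PEO1, PEO4 and PEO1/OlaR ovarian cancer cells, 600 per well, exposed 96 h at 37C to a dilution series. Viability read by CellTiter-Glo luminescence, normalized to DMSO and empty wells; activity summarized as Z-AUC.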
row,Structure (SMILES),Z-AUC
1,CN(C)Cc1ccc(S(=O)(=O)n2ccc(/C=C/C(=O)NO)c2)cc1,1.02
2,CO[C@@H]1[C@@H](O)[C@H](O)[C@@H](n2c3c(Cl)cccc3c3c4c(c5c6cccc(Cl)c6[nH]c5c32)C(=O)NC4=O)O[C@H]1CO,-0.854
3,CC(C)n1c(/C=C/[C@H](O)C[C@H](O)CC(=O)O)c(-c2ccc(F)cc2)c2ccccc21,1.21
4,OCCOc1ccc(/C(=C(/CCCl)c2ccccc2)c2ccccc2)cc1,0.225
5,C=CC(=O)N[C@H]1CCOC[C@H]1Nc1ncc2cc(-c3c(Cl)c(OC)cc(OC)c3Cl)ccc2n1,0.408
6,O=C(Nc1cnccc1Cl)N1CCN(Cc2ccc3c(c2)OC(F)(F)O3)CC1,0.137
7,CN(C)CCOc1ccc(-c2nc(-c3ccc4c(c3)CC/C4=N\O)c(-c3ccncc3)[nH]2)cc1,-1.12
8,COC(=O)N(CC(=O)O)Cc1cccc(OCc2nc(-c3ccc(Cl)cc3)oc2C)c1,-0.00269
9,COc1ccc(S(=O)(=O)NCc2ccc(C(=O)NCCc3ccc(Cl)cn3)cc2)cc1,-0.947
10,CN1C[C@@H]2c3ccccc3Oc3ccc(Cl)cc3[C@H]2C1,1.52
11,NC(=S)N/N=C/c1ncccc1N,0.81
12,CCS(=O)(=O)Nc1ccc(Oc2ccc(F)cc2F)c(-c2cn(C)c(=O)c3[nH]ccc23)c1,-1.41
13,CC[C@@H](Oc1cccc(CN(CCCOc2ccc(OC)cc2)c2nc3ccccc3o2)c1)C(=O)O,0.312
14,C[C@H]1CN(C2COC2)CCN1c1ccc(Nc2cc(-c3ccnc(N4CCn5c(cc6c5CC(C)(C)C6)C4=O)c3CO)cn(C)c2=O)nc1,0.727
15,C/C=C(/C)C(=O)O[C@H]1C(C)=CC23C(=O)C(C=C(CO)[C@@H](O)[C@]12O)[C@H]1[C@@H](C[C@H]3C)C1(C)C (stereo not given in full),-0.301
16,COc1cc(=C2C=c3ccccc3=N2)[nH]/c1=C/c1[nH]c(C)cc1C,0.368
17,C[C@@H]1Cc2c([nH]c3ccccc23)[C@@H](c2c(F)cc(/C=C/C(=O)O)cc2F)N1CC(C)(C)F,-0.682
18,Cc1cc(Oc2ccc3nc(COc4ccc(CC5SC(=O)NC5=O)cc4)n(C)c3c2)cc(C)c1N (stereo not given),0.128

row,Structure (SMILES),Z-AUC
1,CC#CC(=O)N1CC[C@@H](n2c(=O)n(-c3ccc(Oc4ccccc4)cc3)c3c(N)ncnc32)C1,0.828
2,CN1C(=O)N(c2cc(Cl)cc(Cl)c2)C(=O)[C@]12CN(Cc1cc(C(=O)O)cs1)C[C@H]2c1ccc(C#N)cc1,1.08
3,N#CCC1(n2cc(-c3ncnc4[nH]ccc34)cn2)CN(C2CCN(C(=O)c3ccnc(C(F)(F)F)c3F)CC2)C1,-0.513
4,Cc1cc(O)c(-c2ccc([C@@H](C)CN)cc2)c2c1[nH]c(=O)c1sccc12,-2.78
5,CCC(=O)OCC(=O)C1(OC(=O)CC)C(C)CC2C3CCC4=CC(=O)C=CC4(C)C3(F)C(O)CC21C (stereo not given),0.623
6,N#C/C(=C1/Nc2ccccc2S1)c1ccnc(OCc2ccc(CN3CCOCC3)cc2)n1,0.219
7,NC(=O)c1cnc2[nH]ccc2c1NC1C2CC3C[C@H]1CC(O)(C3)C2 (stereo not given in full),0.594
8,CN(C(=O)CNC(=O)/C=C/c1cccc(Cl)c1)C1CCS(=O)(=O)CC1,-0.958
9,COc1cc(N2CCN(C)CC2)ccc1Nc1ncc2c(n1)N(C)c1ccccc1C(=O)N2C,0.0513
10,CN1CCN(c2ccc(Nc3ncc4cc(C#N)c(=O)n(C5CCCC5)c4n3)cc2)CC1,0.47
11,C=C1/C(=C\C=C2/CCC[C@]3(C)[C@@H]([C@H](C)CCCC(C)(C)O)CC[C@@H]23)C[C@@H](O)C[C@@H]1O,0.475 and 0.837
12,O=c1cc(N2CCOCC2)oc2c(-c3ccc4c(c3)OCCO4)csc12,-0.602
13,CO[C@H]1/C=C/O[C@@]2(C)Oc3c(C)c(O)c4c(O)c(c5c(c4c3C2=O)=NC2(CCN(CC(C)C)CC2)N=5)NC(=O)/C(C)=C/C=C/[C@H](C)[C@H](O)[C@@H](C)[C@@H](O)[C@@H](C)[C@H](OC(C)=O)[C@@H]1C,0.697
14,CC/C(=C(/c1ccc(O)cc1)c1ccc(OCCNC)cc1)c1ccccc1,0.257
15,C[C@@H](O)[C@@H]1NC(=O)[C@H](CCCCN)NC(=O)[C@@H](Cc2c[nH]c3ccccc23)NC(=O)[C@H](Cc2ccccc2)NC(=O)[C@@H](NC(=O)[C@H](N)Cc2ccccc2)CSSC[C@@H](C(=O)N[C@H](CO)[C@@H](C)O)NC1=O,0.495
16,CCC(=C/[C@H](C)C/C=C/C(C)=C/[C@@H](C)C(=O)[C@@H](C)[C@H](O)[C@@H](C)C/C(C)=C/C(=O)O)/C=C/[C@@H]1OC(=O)C=C[C@@H]1C,-4.05
17,O=C(CCc1ccc(O)cc1)c1c(O)cc(O)cc1O[C@@H]1O[C@H](CO)[C@@H](O)[C@H](O)[C@H]1O,0.557

# Same assay, conditions: PEO1/OlaR viability, CellTiter-Glo luminescence, 96 h; measured here: PEO4 Z-AUC; stronger effect = lower value
row,Structure (SMILES),Z-AUC
1,CN(C)Cc1ccc(S(=O)(=O)n2ccc(/C=C/C(=O)NO)c2)cc1,1.35
2,CO[C@@H]1[C@@H](O)[C@H](O)[C@@H](n2c3c(Cl)cccc3c3c4c(c5c6cccc(Cl)c6[nH]c5c32)C(=O)NC4=O)O[C@H]1CO,-0.743
3,CC(C)n1c(/C=C/[C@H](O)C[C@H](O)CC(=O)O)c(-c2ccc(F)cc2)c2ccccc21,1.13
4,OCCOc1ccc(/C(=C(/CCCl)c2ccccc2)c2ccccc2)cc1,0.557
5,C=CC(=O)N[C@H]1CCOC[C@H]1Nc1ncc2cc(-c3c(Cl)c(OC)cc(OC)c3Cl)ccc2n1,0.57
6,O=C(Nc1cnccc1Cl)N1CCN(Cc2ccc3c(c2)OC(F)(F)O3)CC1,0.79
7,CN(C)CCOc1ccc(-c2nc(-c3ccc4c(c3)CC/C4=N\O)c(-c3ccncc3)[nH]2)cc1,-1.55
8,COC(=O)N(CC(=O)O)Cc1cccc(OCc2nc(-c3ccc(Cl)cc3)oc2C)c1,0.458
9,COc1ccc(S(=O)(=O)NCc2ccc(C(=O)NCCc3ccc(Cl)cn3)cc2)cc1,-0.745
10,CN1C[C@@H]2c3ccccc3Oc3ccc(Cl)cc3[C@H]2C1,1.41
11,NC(=S)N/N=C/c1ncccc1N,0.897
12,CCS(=O)(=O)Nc1ccc(Oc2ccc(F)cc2F)c(-c2cn(C)c(=O)c3[nH]ccc23)c1,-1.58
13,CC[C@@H](Oc1cccc(CN(CCCOc2ccc(OC)cc2)c2nc3ccccc3o2)c1)C(=O)O,0.341
14,C[C@H]1CN(C2COC2)CCN1c1ccc(Nc2cc(-c3ccnc(N4CCn5c(cc6c5CC(C)(C)C6)C4=O)c3CO)cn(C)c2=O)nc1,0.518
15,C/C=C(/C)C(=O)O[C@H]1C(C)=CC23C(=O)C(C=C(CO)[C@@H](O)[C@]12O)[C@H]1[C@@H](C[C@H]3C)C1(C)C (stereo not given in full),-0.581
16,COc1cc(=C2C=c3ccccc3=N2)[nH]/c1=C/c1[nH]c(C)cc1C,1.02
17,C[C@@H]1Cc2c([nH]c3ccccc23)[C@@H](c2c(F)cc(/C=C/C(=O)O)cc2F)N1CC(C)(C)F,-0.807
18,Cc1cc(Oc2ccc3nc(COc4ccc(CC5SC(=O)NC5=O)cc4)n(C)c3c2)cc(C)c1N (stereo not given),-0.444

row,Structure (SMILES),Z-AUC
1,CC#CC(=O)N1CC[C@@H](n2c(=O)n(-c3ccc(Oc4ccccc4)cc3)c3c(N)ncnc32)C1,1.1
2,CN1C(=O)N(c2cc(Cl)cc(Cl)c2)C(=O)[C@]12CN(Cc1cc(C(=O)O)cs1)C[C@H]2c1ccc(C#N)cc1,0.897
3,N#CCC1(n2cc(-c3ncnc4[nH]ccc34)cn2)CN(C2CCN(C(=O)c3ccnc(C(F)(F)F)c3F)CC2)C1,-0.617
4,Cc1cc(O)c(-c2ccc([C@@H](C)CN)cc2)c2c1[nH]c(=O)c1sccc12,-2.98
5,CCC(=O)OCC(=O)C1(OC(=O)CC)C(C)CC2C3CCC4=CC(=O)C=CC4(C)C3(F)C(O)CC21C (stereo not given),-0.145
6,N#C/C(=C1/Nc2ccccc2S1)c1ccnc(OCc2ccc(CN3CCOCC3)cc2)n1,-0.057
7,NC(=O)c1cnc2[nH]ccc2c1NC1C2CC3C[C@H]1CC(O)(C3)C2 (stereo not given in full),0.746
8,CN(C(=O)CNC(=O)/C=C/c1cccc(Cl)c1)C1CCS(=O)(=O)CC1,-0.957
9,COc1cc(N2CCN(C)CC2)ccc1Nc1ncc2c(n1)N(C)c1ccccc1C(=O)N2C,-0.152
10,CN1CCN(c2ccc(Nc3ncc4cc(C#N)c(=O)n(C5CCCC5)c4n3)cc2)CC1,0.542
11,C=C1/C(=C\C=C2/CCC[C@]3(C)[C@@H]([C@H](C)CCCC(C)(C)O)CC[C@@H]23)C[C@@H](O)C[C@@H]1O,0.77 and 1.19
12,O=c1cc(N2CCOCC2)oc2c(-c3ccc4c(c3)OCCO4)csc12,-0.553
13,CO[C@H]1/C=C/O[C@@]2(C)Oc3c(C)c(O)c4c(O)c(c5c(c4c3C2=O)=NC2(CCN(CC(C)C)CC2)N=5)NC(=O)/C(C)=C/C=C/[C@H](C)[C@H](O)[C@@H](C)[C@@H](O)[C@@H](C)[C@H](OC(C)=O)[C@@H]1C,0.909
14,CC/C(=C(/c1ccc(O)cc1)c1ccc(OCCNC)cc1)c1ccccc1,-0.283
15,C[C@@H](O)[C@@H]1NC(=O)[C@H](CCCCN)NC(=O)[C@@H](Cc2c[nH]c3ccccc23)NC(=O)[C@H](Cc2ccccc2)NC(=O)[C@@H](NC(=O)[C@H](N)Cc2ccccc2)CSSC[C@@H](C(=O)N[C@H](CO)[C@@H](C)O)NC1=O,0.728
16,CCC(=C/[C@H](C)C/C=C/C(C)=C/[C@@H](C)C(=O)[C@@H](C)[C@H](O)[C@@H](C)C/C(C)=C/C(=O)O)/C=C/[C@@H]1OC(=O)C=C[C@@H]1C,-3.51
17,O=C(CCc1ccc(O)cc1)c1c(O)cc(O)cc1O[C@@H]1O[C@H](CO)[C@@H](O)[C@H](O)[C@H]1O,0.754
